From PubChem
DAX1 inh-1: blocks DAX1 repression of SF-1 activated StAR promoter. inhibition, % at 6.8 µM. HEK293T StAR-luciferase reporter, SF-1/DAX-1 repression relief. 370,000 compounds, 1.1% hits;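 active = inhibition above the mean over all tested compounds plus 3 SD, cut at about 3.6% in these data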;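 also: 0% = DAX-1 cells with DMSO and 100% = cells lacking DAX-1 with DMSO; higher inhibition means more luminescence from relief of DAX-1 repression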
ssDAF12 agonist: activators of S. stercoralis DAF-12 nuclear receptor. HEK293 ssDAF-12/GRIP1 lit1-tk-luc reporter, luminescence; % of 3 µM dafachronic acid response. activation, % at 6.8 µM. AID 652126. 370,000 compounds, 1% hits;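 active = activation above the mean over all tested compounds plus 3 SD, cut at about 0.9% in these data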;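 also: 0% = DMSO-only wells and 100% = 3 µM delta7-dafachronic acid wells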
DAX1 inh-2: inhibits human nuclear receptor DAX1 | P51843 | HEK293 Gal4-DAX1 luciferase reporter, luminescence | inhibition, % at 6.75 µM | 340,000 compounds, 0.99% hits | AID 504766;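 active = inhibition above the mean over all tested compounds plus 3 SD, cut at about 4.2% in these data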;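 also: 0% = DAX1-transfected cells with DMSO and 100% = empty-vector control cells with DMSO; inhibition shows as a rise in luminescence from relieved DAX1 repression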
Target sequence (P51843 207-470 limits assumed): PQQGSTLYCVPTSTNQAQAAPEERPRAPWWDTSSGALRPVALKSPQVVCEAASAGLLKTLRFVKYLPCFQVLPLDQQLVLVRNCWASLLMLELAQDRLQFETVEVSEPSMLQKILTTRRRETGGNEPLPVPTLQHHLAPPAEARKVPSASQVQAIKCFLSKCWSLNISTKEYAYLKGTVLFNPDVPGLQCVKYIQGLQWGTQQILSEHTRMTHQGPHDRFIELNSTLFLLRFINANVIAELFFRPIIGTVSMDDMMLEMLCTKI
hgDAF12 agonist: hgDAF-12 agonism, primary luciferase screen. HEK293 GAL4-hgDAF12 UAS-luciferase reporter, agonist luminescence; normalized to butyrate control. 370,000 compounds, 1.8% hits. AID 687014. activation, % at 6.8 µM;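 active = activation above a cutoff set at the mean of all screened compounds plus 3 SD, cut at about 10% in these data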;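 also: 0% = DMSO wells and 100% = sodium butyrate wells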
hcDAF-12 act: activators of H. contortus DAF-12 nuclear receptor | HEK293 hcDAF-12 lit1-tk-luc reporter, luminescence; 0% DMSO, 100% Δ7-dafachronic acid | activation, % at 6.8 µM | 370,000 compounds, 1.4% hits;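 active = activation above the mean of all tested compounds plus 3 SD, cut at about 5.5% in these data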;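 also: 100% = response to 3 µM Δ7-dafachronic acid high control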
DAX1 inh confirm: confirmation of human DAX1 (NR0B1) inhibitors | shares compounds with DAX1 inh-1 | HEK293T StAR-promoter luciferase reporter, SF-1/DAX-1 repression | inhibition, % at 6.8 µM | 2,400 compounds, 87% hits;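 active = inhibition above the average of every tested compound plus 3 SD, cut at about 3.8% in these data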;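 also: 0% = DAX-1 cells with DMSO and 100% = no DAX-1 control cells with DMSO; active compounds raise luminescence by relieving repression of the StAR reporter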
SF1 AF2mut Luc: nonselective inhibitor or artifact in SF-1 mutant DAX1 counter-screen. AID 652136. inhibition, % at 6.8 µM. shares compounds with DAX1 inh-1. HEK293 StAR-luciferase, SF-1 AF2 mutant, luminescence. 2,400 compounds, 78% hits;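 active = inhibition above the mean of all tested compounds plus 3 SD, cut at about 3% in these data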;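 also: 0% = DAX-1 transfected cells with DMSO and 100% = cells without DAX-1 with DMSO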
* marks the source's active call; other numbers are inactive results; . = not tested or not shown. Only some compounds are listed: those with a hit (about 4.1% of all), similar ones and a draw of the others.

SMILES	DAX1 inh-1	ssDAF12 agonist	DAX1 inh-2	hgDAF12 agonist	hcDAF-12 act	DAX1 inh confirm	SF1 AF2mut Luc
Cc1cc(C(=O)Nc2ccc3c(c2)OCO3)no1	7.8*	0.1	0.9	10.2	5.3	9.1*	7.5*
O=C(Nc1ccc(F)cc1F)c1ccc2ncsc2c1	4.9*	-0.7	2.3	6.6	2.4	3.0	1.8
Cc1cc(C)c2nc(SCC(=O)N3CC(=O)Nc4ccccc43)c(C#N)cc2c1	4.8*	-0.6	-1.5	-1.9	-1.8	10.5*	-7.5
COc1ccc2c(c1)CC/C(=C/c1ccncc1)C2=O	.	.	-1.4	.	.	.	.
Cc1coc(C)c1C(=O)Nc1ccc2ccccc2c1	7.4*	0.9*	1.1	8.3	3.0	6.0*	3.8*
CCN(CC)c1ccc(C2C3CCCCC3(O)CCN2CC(=O)N2CCCCC2)cc1 (configuration not stated)	-0.3	-1.4	-0.7	2.1	-2.0	.	.
Cc1ccc(C)c(OCc2cc(C(=O)N3CCOCC3)no2)c1	5.7*	-0.2	1.4	7.0	5.4	5.3*	4.7*
COC(=O)[C@]12CCCCC=C1N(Cc1ccc(OC)cc1)C(=O)[C@@H]2CC(=O)NCCCN1CCCC1=O	-1.4	-0.7	.	-0.5	-0.4	.	.
CCCCCCC(=O)NC1CCCCN(Cc2ccc(Cl)cc2)C1=O (configuration not stated)	-0.1	-1.5	.	4.4	-2.2	.	.
Cc1ccccc1-c1nnc(SCc2ccccc2)o1	0.1	-0.2	3.9	2.6	3.2	.	.
C[C@@H]1CN(c2ccc(N3CCNC[C@@H]3C)cc2C#N)C[C@H](C)O1	-0.3	-0.6	.	1.1	-0.8	.	.
CCCC[C@H]1C2CC(OC(=O)Nc3ccccc3C(F)(F)F)C(C2)[C@H]2CCCCN21 (some centres not stated)	0.1	-0.7	.	2.1	-1.9	.	.
CC(C)(C)c1csc(NC(=O)C2COc3ccccc3O2)n1 (configuration not stated)	5.0*	-0.9	0.9	9.5	0.6	2.0	2.6
Cc1ccc2nc(-c3ccc(F)cc3)c(Cc3cccc(F)c3)n2c1	4.8*	-0.2	.	11.1*	4.0	4.1*	4.6*
NC(=O)c1ncn([C@@H]2O[C@H](C(=O)N3CCN(Cc4ccccn4)CC3)[C@@H](O)[C@H]2O)n1	0.7	-0.1	.	0.3	-0.3	.	.
O=C(N/N=C/c1ccoc1)c1ccccc1F	5.3*	-0.4	0.6	4.4	2.4	3.7*	3.3*
Cc1cc(C)cc(NC(=O)c2ccccc2CC[N+](=O)[O-])c1	0.2	-1.3	-1.2	-0.9	-1.2	.	.
COC(=O)c1ccccc1S(=O)(=O)NC(=O)[C@H]1O[C@@H](n2ccc(=O)[nH]c2=O)[C@H](O)[C@@H]1O	0.3	-0.8	.	-2.0	-1.3	.	.
CCN=C1NC(CCc2ccccc2)C(C(=O)OC)=C(C)N1Cc1ccccc1C(F)(F)F (configuration not stated)	-0.8	-1.2	.	-0.8	-0.7	.	.
Nc1ccc(CSc2ccc(Cl)cc2)c(Cl)c1	7.3*	-0.4	2.6	11.0*	3.2	12.6*	7.6*
CCSc1nnc(NC(=O)CCN2C(=O)C3CCCCC3C2=O)s1 (configuration not stated)	4.8*	-1.0	1.0	4.1	-0.1	3.5	1.7
COc1ccc(C(CNC(=O)c2cccc(S(=O)(=O)Nc3ccccc3OC)c2)N2CCCC2)cc1 (configuration not stated)	5.7*	-0.8	1.1	0.1	-1.3	6.3*	3.4*
CN(C)c1ccc(C=Nc2ccccc2C(N)=O)cc1	5.8*	1.9*	-2.8	9.6	10.3*	19.4*	9.1*
Nc1ccc(S(=O)(=O)Nc2cnc3c(Cl)cccc3n2)cc1	5.7*	-0.5	2.5	-2.5	-1.2	5.2*	-1.1
CC1CCN(C(=O)c2ncn3c2C(=O)NC[C@@H]3C)CC1	-0.8	-1.1	.	0.8	-1.5	.	.
SMILES	DAX1 inh-1	ssDAF12 agonist	DAX1 inh-2	hgDAF12 agonist	hcDAF-12 act	DAX1 inh confirm	SF1 AF2mut Luc
COc1ccccc1NS(=O)(=O)c1cc(C(=O)NCC(c2cccs2)N2CCOCC2)ccc1C (configuration not stated)	-0.4	-0.9	-0.1	0.3	1.9	.	.
Cc1ccc(NC(=S)NNC(=O)c2c(Cl)c(C)nn2C)cc1	-1.0	-0.6	-2.1	-0.9	-0.2	.	.
COc1ccc(/C(N)=N/OC(=O)c2cccs2)cc1OC	8.3*	-1.1	3.0	7.9	0.4	6.2*	6.1*
Nc1nc2c(ncn2[C@@H]2O[C@H](C(=O)N[C@@H](Cc3ccccc3)C(=O)NCC3CCCCC3)[C@@H](O)[C@H]2O)c(=O)[nH]1	-1.2	-0.8	.	-1.3	-0.3	.	.
COc1cccc(/C=C2/Sc3ccc(C(=O)NCCN4CCCC4)cc3NC2=O)c1	10.5*	-0.8	-0.3	2.9	-0.4	4.6*	3.2*
CCn1c(=O)n2n(c1=O)[C@H]1C[N+](Cc3ccc4c(c3)OCO4)=C(N)NC1=C(C)C2	.	-1.0	.	2.1	-3.6	.	.
Cc1cc(C)c2nc(N3CCN(C(=O)c4ccco4)CC3)sc2c1	5.0*	-0.9	1.9	5.3	-0.9	4.4*	2.1
CCN(CC)CCCn1c2c(c(SCC(=O)N3CCCc4ccccc43)nc1=O)CCC2	8.0*	-1.5	0.1	1.2	0.1	2.4	-0.2
CSc1ccccc1OCc1cc(C(=O)N2CCCC(C)C2)no1 (configuration not stated)	6.5*	0.1	1.7	12.0*	3.7	8.3*	4.0*
CCCCCCN1C[C@@H](O)[C@H](n2cc(COC(=O)c3ccccc3)nn2)C[C@@H]1c1ccccc1	4.6*	-0.6	1.4	-2.3	-1.6	-0.6	-0.7
COC(=O)c1ccc2nc(-c3ccccc3)c(Cc3ccccc3OC)n2c1	4.8*	0.8	.	2.0	2.0	2.0	1.8
CCOC(=O)[C@]12CCCCC/C=C\1N(CCc1ccc(Cl)cc1)C(=O)[C@H]2CC(=O)NCC12CC3CC(CC(C3)C1)C2	0.2	-1.7	.	-2.5	-2.3	.	.
S=C(NCCc1ccccc1)Nc1ncccn1	5.5*	0.1	1.5	8.4	3.2	3.9*	2.8
CCC1CCc2sc(C(=O)NCC3CCCO3)cc2C1 (configuration not stated)	10.0*	-0.2	3.3	11.1*	0.7	7.3*	3.5*
COc1ccccc1Cc1c(-c2ccc(OC)c(OC)c2)nc2ccc(Br)cn12	-0.2	0.2	.	6.8	1.3	.	.
NC(=O)c1ncn([C@@H]2O[C@H](C(=O)N[C@H](Cc3c[nH]c4ccccc34)C(=O)N3CCN(C(=O)N4CCOCC4)CC3)[C@@H](O)[C@H]2O)n1	-0.5	-0.8	.	0.5	-1.0	.	.
CC1CCN(c2ccc(C(=O)O)cc2NS(=O)(=O)c2ccccc2[N+](=O)[O-])CC1	-0.4	-1.3	.	3.5	-1.3	.	.
Fc1ccc(-c2nc3ccc(Br)cn3c2Cc2cccc(F)c2)cc1	3.5	-0.9	.	4.7	3.9	.	.
COc1ccc(C(CNC(=O)c2cccc(S(=O)(=O)Nc3ccccc3OC)c2)N2CCCCC2)cc1 (configuration not stated)	6.9*	-1.4	1.7	2.0	0.1	5.9*	4.2*
